# About 4,900 (1.5%) of roughly 330,000 compounds were called active. The full list was thinned out, with actives kept by preference. A number with no mark means an inactive call.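 The calls were made as follows: active = inhibition above the mean inhibition across the screen plus 3 SD (cut at about 25% in these data); inactive = the rest.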
# Biological target: Platelet-activating factor acetylhydrolase (Homo sapiens) (UniProt Q13093)
# Assay: inhibition of plasma PAF acetylhydrolase – biochemical, fluorescence polarization, human, primary screen (AID 463082);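 also: inhibitors block binding of the rhodamine activity-based probe so polarization drops; 0% = enzyme with DMSO and 100% = wells lacking pPAFAH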
# Conditions: recombinant pPAFAH, FP-rhodamine probe fluorescence polarization; at 3.39 µM; hits give high values
# Sequence of Platelet-activating factor acetylhydrolase (Homo sapiens) (Q13093 whole entry, looked up): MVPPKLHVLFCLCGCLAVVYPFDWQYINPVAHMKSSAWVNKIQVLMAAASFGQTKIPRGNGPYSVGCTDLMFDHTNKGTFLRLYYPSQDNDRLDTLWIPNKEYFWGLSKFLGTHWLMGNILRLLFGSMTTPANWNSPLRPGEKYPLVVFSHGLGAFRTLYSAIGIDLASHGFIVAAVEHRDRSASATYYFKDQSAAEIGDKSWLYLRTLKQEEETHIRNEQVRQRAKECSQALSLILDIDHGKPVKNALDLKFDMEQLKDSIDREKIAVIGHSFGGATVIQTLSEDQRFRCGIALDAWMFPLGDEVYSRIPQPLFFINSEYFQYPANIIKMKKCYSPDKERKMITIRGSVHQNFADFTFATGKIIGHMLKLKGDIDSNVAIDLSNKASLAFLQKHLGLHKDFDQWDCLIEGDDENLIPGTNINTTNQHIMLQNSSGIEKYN
row,SMILES,inhibition
1,O=C(CN1C(=O)c2ccc([N+](=O)[O-])cc2C1=O)Nc1nnc(C2CC2)s1,0.34%
2,Oc1ccc(N=Nc2nccs2)c(O)c1,37.2% (active)
3,O=C(CCCN1C(=O)/C(=C/c2ccco2)SC1=S)Nc1ccccc1,25.9% (active)
4,CCn1c(SCC(=O)N/N=C/c2ccccc2OCC(=O)O)nnc1-c1ccc(C(C)(C)C)cc1,11.4%
5,Cc1c(C)c2ccc(OCC(=O)N3CCC(C(=O)O)CC3)c(C)c2oc1=O,-1.32%
6,Cc1cc(C(=O)CSc2nc(N)cc(=O)[nH]2)c(C)n1Cc1ccco1,13.6%
7,CCCCN1C(=O)/C(=C/C=C2/C=Cc3ccccc3N2CC)SC1=S,-3.21%
8,CS(=O)(=O)N1CCCC(C(=O)Nc2ccccc2C(F)(F)F)C1 (stereo not drawn),-1.76%
9,COc1ccc2c(-c3ccccc3)cc(SCC(=O)N(C)C3CCS(=O)(=O)C3)nc2c1 (stereo not drawn),34% (active)
10,CC1=NNC(=O)C1CCC(=O)N/N=C(\C)c1ccc(Cl)cc1 (stereo not drawn),3.21%
11,C=CC[C@@H](CC(=O)N[C@@H](CO)Cc1ccccc1)C(=O)NCCOC(=O)[C@@H](CC=C)CC(=O)OC(C)(C)C,1.4%
12,CN(c1ccccc1)c1ccc(/C=c2\s/c(=C(/C#N)C(=O)C(C)(C)C)n(Cc3ccco3)c2=O)cc1,-0.46%
13,Cc1ccn2c(=O)nc(SCC(=O)NCc3ccc(F)cc3)nc2c1,26.8% (active)
14,CCc1ccc(CN(C)Cc2nc(Cc3ccccc3)no2)nc1,1.77%
15,COc1ccc(NS(=O)(=O)c2cccc(C(=O)NCCc3ccc(S(N)(=O)=O)cc3)c2)cc1,26.8% (active)
16,Cc1ccc(S(=O)(=O)N2CCN(C(=O)COC(=O)c3c(C)cc(C)cc3C)CC2)c(C)c1,0.75%
17,CC(=O)Nc1cccc(Nc2nc(-c3cccs3)nc3ccccc23)c1,-12.8%
18,COc1cccc(/C=N/NC(=O)c2[nH]nc3c2CCc2ccccc2-3)c1O,43.7% (active)
19,CN(C)S(=O)(=O)c1cccc(NC(=S)N/N=C/C(=O)c2ccccc2)c1,12.9%
20,CCc1cc2c(=O)c(-c3nc4ccccc4n3C)c(CCCC(=O)O)oc2cc1OC(=O)C(C)(C)C,3.51%
21,Cc1ccc(S(=O)(=O)N2CCN(CC(=O)N/N=C/c3cc([N+](=O)[O-])ccc3Cl)CC2)cc1,3.66%
22,Nn1c(SCC(=O)NC2CCCc3ccccc32)nnc1C1CC1 (stereo not drawn),-1.35%
23,Cc1ccc(-c2nn(-c3ccccc3)cc2/C=C2\SC(=S)N(CCCCCC(=O)O)C2=O)o1,31.3% (active)
24,O=C(O)c1ccc(N/N=C/c2cn(-c3ccccc3)nc2-c2cccs2)cc1,34% (active)

row,SMILES,inhibition
1,CCOC(=O)CSc1nnc(CNC(=O)c2cccs2)n1-c1cc(OC)ccc1OC,4.54%
2,CCOC(=O)C(CCOc1cccc(CC)c1)C(=O)OCC,5.98%
3,O=C(CN1C(=O)NC2(CCOc3ccccc32)C1=O)Nc1cccc([N+](=O)[O-])c1 (stereo not drawn),0.7%
4,Cc1cnc(C)c(N2CCN(C(=O)C3CCC(=O)N(CCc4cccc(F)c4)C3)CC2)n1 (stereo not drawn),4.96%
5,Oc1c(Br)cc(/C=N/NC(=S)NCC2CCCO2)cc1Br (stereo not drawn),35.5% (active)
6,CCOC(=O)N/N=C/c1cn(Cc2ccccc2Cl)c2ccccc12,30.1% (active)
7,CCOC(=O)C(C)Oc1cccc2c(=O)n(CC(=O)NCCc3ccc(OC)c(OC)c3)ccc12 (stereo not drawn),0.87%
8,Cc1ccccc1NC(=O)CCNS(=O)(=O)c1ccc2[nH]c(=O)oc2c1,0.18%
9,Cc1ccccc1Nc1nnc(SCC(=O)c2cc3ccccc3o2)s1,2.17%
10,CC(=O)Nc1ccc(OCCC[n+]2cccc(C(=O)[O-])c2)cc1,-0.37%
11,CCOC(=O)c1c(C)oc2cc(Sc3ccccc3)c(O)c(O)c12,27.6% (active)
12,Cc1cc(/C=N/Nc2ccc([N+](=O)[O-])cn2)c(C)n1-c1cccc(C(=O)O)c1,66.3% (active)
13,NS(=O)(=O)c1ccccc1NC(=O)c1c(O)c2ccccc2[nH]c1=O,-4.47%
14,CC1Cc2ccccc2N1S(=O)(=O)c1cccc(C(=O)OCC(=O)N2CCOCC2)c1 (stereo not drawn),8.16%
15,CCn1c(SCC(=O)Nc2sc(C)c(C)c2C#N)nnc1C1CC1,1.95%
16,Cc1ccc(C)c(NS(=O)(=O)c2ccc(OCC(=O)NCc3cccnc3)cc2)c1,26.4% (active)
17,CCOc1ccc(N/C(N)=N/c2nc(C)c(C)c(=O)[nH]2)cc1,5.08%
18,COc1ccccc1OCCC(=O)OCC(=O)NC(=O)NC(C)(C)C,2.65%
19,O=C(C1CCN(Cc2ccc(Cl)cc2)CC1)N1CCN(Cc2ccc3c(c2)OCO3)CC1,6.74%
20,CCOc1ccc(C(C(=O)NCCOC)N(CCOC)C(=O)CCC(=O)Nc2ccccn2)cc1 (stereo not drawn),5.87%
21,CCCCOc1ccc(NC(=O)[C@@H]2CCCN2C(=O)C2CCN(S(=O)(=O)c3ccc(C)cc3)CC2)cc1,11.9%
22,Cc1cccc(C)c1N1CCN(S(=O)(=O)N2CCCCC2)CC1,0.66%
23,Cc1cccc(C)c1Nc1nnc(SCC(=O)NCCCN2CCCC2=O)s1,1.62%
24,O=C(N[C@@H]1C/C=C\C[C@@H](CC(=O)N(CCO)Cc2ccccc2)C(=O)N[C@H](Cc2ccccc2)COC1=O)OCC1c2ccccc2-c2ccccc21,7.18%

row,SMILES,inhibition
1,O=C1c2ccccc2NC(c2ccc(-c3cccc(Cl)c3)o2)N1O (stereo not drawn),7.56%
2,O=C(COc1cccc2ccccc12)Nc1cc(S(=O)(=O)N2CCOCC2)ccc1N1CCOCC1,9.7%
3,Cc1sc2nc(CSCC(=O)NC3CCCCC3)[nH]c(=O)c2c1C,9.75%
4,Cc1cc(S(=O)(=O)NC2CCCCC2)ccc1OCC(=O)NCc1cccnc1,8.28%
5,Cc1ccc(C)c(NC(=S)NNC(=S)Nc2ccc(C(C)C)cc2)c1,22.5%
6,Cc1c(C(=O)OCC(=O)N(CCC#N)c2ccccc2)oc2c1ccc1ccccc12,-0.27%
7,COC(=O)CN1C(=O)[C@H]2[C@@H](/C=C/c3ccccc3)N3C(=O)CN(Cc4ccccc4)C(=O)[C@@]3(Cc3ccccc3)[C@H]2C1=O,3.66%
8,CC(=O)Nc1ccc(S(=O)(=O)NC(C)C(=O)OCC(=O)NC2CCCC2)cc1 (stereo not drawn),-1.59%
9,COc1ccc(/C=C/C(=O)N2CCCC2)cc1OC,0%
10,O=C(Nc1cccn(Cc2c(Cl)cccc2Cl)c1=O)c1ccc(Cl)cc1,-3.34%
11,O=C(Nc1ccc(F)c([N+](=O)[O-])c1)C1CCCO1 (stereo not drawn),-1.09%
12,Oc1cccc(/C=N/Nc2ccc(Cl)nn2)c1O,54.6% (active)
13,O=C(CN1C(=O)NC2(CCCC2)C1=O)Nc1cc(C(F)(F)F)ccc1N1CCOCC1,6.53%
14,CN(C(=O)CC1C(=O)NCCN1Cc1ccc(F)cc1Cl)C1CCCCC1 (stereo not drawn),-3%
15,CN(C(=O)CSc1nnc(-c2ccc3c(c2)OCO3)o1)C1CCS(=O)(=O)C1 (stereo not drawn),-3.28%
16,COc1ccc(/C=C/C(=O)c2cc(Br)ccc(=O)c2O)cc1,40.7% (active)
17,CCSC1=C(C#N)C(=O)n2c1cc1c2CCCC1,8.15%
18,COc1ccc(S(=O)(=O)N2CCN(C)CC2)c(C)c1,-1.79%
19,N#CC1=C(N)Oc2c(ccc3cccnc23)C1c1ccncc1 (stereo not drawn),11.9%
20,COCCOC(=O)c1sc(=S)n(CCOC)c1N,27.2% (active)
21,CNC(=S)NNC(=O)c1oc2nc(-c3ccccc3)cc(-c3ccco3)c2c1N,11%
22,C/C(=N\NC(=O)COc1ccc(C)cc1[N+](=O)[O-])c1ccc2c(c1)OCCO2,4.11%
23,Cc1ccc(C(=O)Nc2ccc3c(c2)OCO3)cc1S(=O)(=O)N1CCCCC1,14.5%
24,COc1cc(C(=O)Nc2oc(-c3ccccc3)c(-c3ccccc3)c2C#N)cc(OC)c1OC,4.29%

row,SMILES,inhibition
1,COc1ccc(-c2nn(-c3ccccc3)cc2/C=C\C(=O)Nc2ccc(C(=O)O)cc2)cc1,-67.2%
2,CCCCCCSc1ccc([C@@H]2[C@@H]3C(=O)N(CC)C(=O)[C@@H]3[C@]3(C(=O)OC)CCCCN23)cc1OC,26.9% (active)
3,O=C(COC(=O)Cc1ccc(Br)cc1)Nc1c(F)c(F)c(F)c(F)c1F,32.9% (active)
4,Cc1nn(C)cc1C(=O)c1ccccc1,-11.2%
5,Cc1ccc(/C=N/NC(=S)Nc2cccc(S(=O)(=O)N(C)C)c2)o1,6.2%
6,Cc1ccc(N(C(=O)CNC(=O)c2ccco2)C(C(=O)NC2CCCC2)c2ccncc2)cc1 (stereo not drawn),3.58%
7,Cn1nc([N+](=O)[O-])nc1Sc1ccc(C(C)(C)C)cc1,8.17%
8,COc1cccc(COC(=O)C2CCN(S(=O)(=O)c3cccs3)CC2)c1OC,0.21%
9,Cc1cc(C)c(-c2c(O)c3ccccc3n(C)c2=O)c(C)c1,-0.19%
10,Cc1ccc(NC(=O)C2CC(=O)N(c3ccc4c(c3)OCCO4)C2)cc1S(=O)(=O)N1CCCCCC1 (stereo not drawn),0.97%
11,Cc1nnc(SCC(=O)N(C(C)C)C(C)C)nc1C,0.01%
12,CN(C)S(=O)(=O)c1ccc(N2CCCC2)c(C(=O)Nc2cccc(F)c2)c1,-2.43%
13,COc1cc(OC)c(/C=N/NC(=O)c2ccc([N+](=O)[O-])cc2)cc1Br,2.36%
14,Cc1ccc(-c2noc(CSc3nnc(-c4ccccc4)n3C)n2)cc1,2.63%
15,c1ccc(C2CCC(N3CCC(N4CCCCC4)CC3)CC2)cc1 (stereo not drawn),4.58%
16,CCc1ccc(C(CNc2nc(C(F)(F)F)nc3ccccc23)N(C)C)cc1 (stereo not drawn),-1.56%
17,CCc1ccc(-c2nn(-c3ccccc3)cc2CSC(=N)N)cc1,3.9%
18,COc1ccc(NCc2nnc(SCc3ccccc3)n2-c2ccc(OC)cc2)cc1,2.01%
19,COc1ccc(-n2nnnc2-c2nc3ccccc3s2)cc1,-4.42%
20,O=C(NCc1ccc(F)cc1)C1CCC(CNc2c(N3CCOCC3)c(=O)c2=O)CC1 (stereo not drawn),1.22%
21,Cc1cccc(-n2c(C)cc(/C=N\NC(=O)c3cccs3)c2C)c1,22%

# Source: PubChem BioAssay AID463082 (The Scripps Research Institute Molecular Screening Center, 2010)
